Assay results reported in PubChem BioAssay (NCATS).
Inconclusive results are not listed. A call without a number means that no potency is given here. The source made the active and inactive calls. Calls follow the shape of the dose curve; as a rule, active = well fitted curve in the direction sought with a large enough effect; inconclusive = small, poorly fitted or top-dose-only effect, or another doubt; inactive = no such curve, though single readings can be large; an effect the other way counts as inactive or inconclusive. Where a SMILES comes first, the peptide text is derived from it. [ ]: non-standard residue; d: D form. pGlu = O=C1CC[C@@H](C(=O)O)N1; Thz = O=C(O)[C@@H]1CSCN1

How the values were obtained:
[1] = molecular target: Protein phosphatase 1D (Homo sapiens) (UniProt O15297); test: Rhodamine-PBP qHTS Assay for Modulators of WT P53-Induced Phosphatase 1 (WIP1) (AID 1347425); settings: recombinant WIP1, Rhodamine-PBP phosphate fluorescence, real-time; series mostly up to 57.5 µM
In short: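 The read-out is the change in Rhodamine-PBP fluorescence (f1 - f0, ex 525/em 598 nm) as Pi is released, read each minute for 11 min. Final reaction: 5 nM WIP1, 10 uM phosphopeptide VEPPL-pS-QETFS, 10 uM Rh-PBP, 50 mM Tris-HCl pH 7.5, 30 mM MgCl2. Compound was preincubated with enzyme for 1 hour at room temperature.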

[2] = Primary qHTS for inhibitors of La Crosse Virus (LACV) - induced cell death in SH-SY5Y cells (AID 1508616); settings: SH-SY5Y LACV cytopathicity rescue, ATP luminescence, 6 d; series mostly up to 9.63 µM;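 also: top concentration of the series differs between compounds; higher means more rescue of cells from virus-induced death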
In short: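 Protection against LACV-induced cell death is scored in SH-SY5Y cells exposed to compounds and virus (0.01 MOI) for 6 days. Data normalized to virus-infected DMSO wells and virus-free DMSO wells.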

[3] = molecular target: Calcium and integrin-binding protein 1 (Homo sapiens) (UniProt Q99828); test: Primary qHTS for Identification of Calcium Integrin Binding Protein 1 (CIB1) Competitor (AID 1508620); settings: CIB1-GST / FITC-alphaIIb peptide fluorescence polarization; series mostly up to 114 µM;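 also: GST tagged CIB1 binding a fluorescein labelled alphaIIb integrin peptide tracer; top concentration of the series differs between compounds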
In short: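 CIB1-GST (1 uM final) and compound incubated 15 min at room temperature before adding FITC-alphaIIb peptide tracer (100 nM final). Competition for binding read by fluorescence polarization (ex 480, em 540) after another 15 min at room temperature.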

[4] = Validation qHTS assay for inhibitors of Activation Induced Cytidine Deaminase (AID): UDG Counterscreen signal (AID 1347427); settings: biochemical UDG counterscreen, fluorescence signal; series mostly up to 115 µM
In short: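 Counterscreen read of UDG activity (2 U/mL, 4/3x) in the FRET deamination format with AID (1 uM, 4/3x), DJC20/DJC23 substrates (250 nM, 4x), 4 h at room temperature. NaOH stop, fluorescence at 560 ex/665 em.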

[5] = molecular target: Single-stranded DNA cytosine deaminase (Homo sapiens) (UniProt Q9GZX7); test: Validation qHTS assay for inhibitors of Activation Induced Cytidine Deaminase (AID): AID signal (AID 1347429); settings: Recombinant AID, FRET ssDNA deamination with UDG, fluorescence; series mostly up to 115 µM; also: potency is read from the fitted curve at half-maximal effect
In short: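 Fluorescence at 540 nm excitation and 590 nm emission reports ssDNA cytosine deamination by AID, with UDG in the same well. Compound-treated reactions ran 4 hr at room temperature with DJC20/DJC23 substrate, followed by 30 min NaOH treatment.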

[6] = molecular target: Protein phosphatase 1D (Homo sapiens) (UniProt O15297); test: RapidFire Mass Spectrometry qHTS Assay for Modulators of WT P53-Induced Phosphatase 1 (WIP1) (AID 1347424); settings: WIP1 dephosphorylation of phosphopeptide, RapidFire MS; series mostly up to 63 µM;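 also: amount of dephosphorylated VEPPL-S-QETFS peptide product formed by WIP1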; also: potency is read from the fitted curve at half-maximal effect
In short: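 10 nM WIP1 + cpd, 1 h RT; + 2 uM VEPPL-pS-QETFS, 5 min RT; stop 0.5% formic acid; labelled product standard 1 uM; RapidFire MS. Buffer 50 mM Tris pH 7.5, 30 mM MgCl2, 1 mM TCEP.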

[7] = molecular target: Calcium and integrin-binding protein 1 (Homo sapiens) (UniProt Q99828); test: Confirmatory qHTS for Identification of Calcium Integrin Binding Protein 1 (CIB1) Competitor (AID 1508617); settings: CIB1 binding competition assay, biochemical qHTS; also: potency is read from the fitted curve at half-maximal effect; nearly all actives have a fitted effect of over 65% in size
In short: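 Compounds at up to 114 uM final met 1 uM GST-tagged CIB1 for 15 min at room temperature (HEPES pH 7.4, 5 mM CaCl2). FITC-labelled alphaIIb peptide, 100 nM, added; polarization read after 15 min more.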

[8] = molecular target: Calcium and integrin-binding protein 1 (Homo sapiens) (UniProt Q99828); test: Validation qHTS for Identification of Calcium Integrin Binding protein 1 (CIB1) Competitor (AID 1508618); settings: CIB1-GST / FITC-alphaIIb peptide fluorescence polarization; series mostly up to 114 µM
In short: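 CIB1-GST (1 uM final) incubated 15 min at room temperature with compounds (up to 114 uM), then FITC-labelled alphaIIb peptide (100 nM) added. FP read (Ex 480/Em 540) after 15 min, pH 7.4 buffer containing 5 mM CaCl2.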

Calcium and integrin-binding protein 1 (Homo sapiens), sequence (Q99828 whole entry, looked up): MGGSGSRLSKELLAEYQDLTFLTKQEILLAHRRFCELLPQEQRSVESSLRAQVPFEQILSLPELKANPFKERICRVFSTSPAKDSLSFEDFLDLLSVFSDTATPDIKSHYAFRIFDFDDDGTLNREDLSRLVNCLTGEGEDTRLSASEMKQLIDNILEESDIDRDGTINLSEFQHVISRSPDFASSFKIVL
Protein phosphatase 1D (Homo sapiens), sequence (O15297 whole entry, looked up): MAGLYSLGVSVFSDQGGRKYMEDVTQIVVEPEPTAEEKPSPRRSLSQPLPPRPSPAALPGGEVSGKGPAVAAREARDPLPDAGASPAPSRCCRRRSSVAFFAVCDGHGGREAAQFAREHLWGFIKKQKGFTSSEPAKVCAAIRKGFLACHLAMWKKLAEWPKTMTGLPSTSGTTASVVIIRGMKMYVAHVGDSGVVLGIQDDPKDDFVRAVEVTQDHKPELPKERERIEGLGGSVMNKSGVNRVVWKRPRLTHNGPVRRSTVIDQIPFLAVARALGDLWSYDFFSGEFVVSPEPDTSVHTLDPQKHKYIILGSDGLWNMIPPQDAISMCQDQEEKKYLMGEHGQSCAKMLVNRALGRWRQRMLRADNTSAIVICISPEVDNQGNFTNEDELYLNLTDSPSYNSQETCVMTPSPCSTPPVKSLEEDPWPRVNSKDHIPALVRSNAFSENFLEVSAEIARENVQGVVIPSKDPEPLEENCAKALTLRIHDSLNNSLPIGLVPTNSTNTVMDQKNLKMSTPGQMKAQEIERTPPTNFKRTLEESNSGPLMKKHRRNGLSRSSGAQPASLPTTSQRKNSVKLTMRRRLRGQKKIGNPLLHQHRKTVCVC
Single-stranded DNA cytosine deaminase (Homo sapiens), sequence (Q9GZX7 whole entry, looked up): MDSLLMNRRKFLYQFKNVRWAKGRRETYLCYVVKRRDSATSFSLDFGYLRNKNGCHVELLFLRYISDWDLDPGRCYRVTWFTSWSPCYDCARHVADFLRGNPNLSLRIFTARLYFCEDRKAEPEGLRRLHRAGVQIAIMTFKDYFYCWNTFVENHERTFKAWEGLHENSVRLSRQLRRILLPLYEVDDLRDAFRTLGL

SMILES: Cc1cc(O)c2ccccc2c1O
- outcome [1]: inactive
- Potency [2]: inactive
- Potency [3]: inactive

SMILES: CCCCCC(O)c1cccc(OCc2ccc3ccccc3n2)c1 (configuration not stated)
- Potency [4]: inactive
- Potency [5]: inactive

SMILES: C[N+](C)(C)CC(=O)[O-]
- Potency [4]: inactive
- Potency [5]: inactive
- Potency [2]: inactive

SMILES: Cc1ccc(C(=O)c2ccc(CC(=O)O)n2C)cc1
- Potency [6]: inactive
- outcome [1]: inactive
- Potency [3]: inactive

SMILES: CN(C)CCCO[C@@H]1[C@H]2OC(C)(C)O[C@H]2O[C@@H]1[C@H](O)CO
- Potency [4]: inactive
- Potency [5]: inactive
- Potency [2]: inactive

SMILES: COc1ccccc1N1CCN(CCN(C(=O)c2ccc(I)cc2)c2ccccn2)CC1
- Potency [4]: inactive
- Potency [5]: inactive
- Potency [2]: inactive

SMILES: CCCCCCCCCCCCCCCCCC(=O)NCC(COP(=O)([O-])OCC[N+](C)(C)C)OCC (configuration not stated)
- Potency [4]: inactive
- Potency [5]: inactive

SMILES: CCc1c(C(=O)NCCc2ccc(N3CCCCC3)cc2)[nH]c2ccc(Cl)cc12
- Potency [4]: inactive
- Potency [5]: inactive
- Potency [2]: inactive

SMILES: Nc1ccc(O)c(C(=O)O)c1
- Potency [6]: 17.8 µM (active)
- Potency [2]: inactive

SMILES: C#C[C@]1(O)CC[C@H]2[C@@H]3CCc4cc(O)ccc4[C@H]3CC[C@@]21C
- Potency [6]: inactive
- outcome [1]: inactive
- Potency [3]: inactive

SMILES: CN1CCC[C@H]1c1cccnc1
- Potency [4]: inactive
- Potency [5]: inactive
- Potency [2]: inactive

SMILES: C=CC(=O)c1ccc(CCCCCC)cc1
- Potency [4]: inactive
- Potency [5]: inactive
- Potency [2]: inactive

SMILES: Nc1cc(-c2ccncc2)c[nH]c1=O
- Potency [6]: 22.4 µM (active)
- Potency [2]: inactive

SMILES: C[N+](C)(CCCCCC[N+](C)(C)CCCN1C(=O)c2cccc3cccc(c23)C1=O)CCCN1C(=O)c2cccc3cccc(c23)C1=O
- Potency [4]: inactive
- Potency [5]: 1.41 µM (active)

SMILES: N#C/C(=C\c1c[nH]c2ccccc12)C(=O)c1ccc(O)c(O)c1
- Potency [4]: inactive
- Potency [5]: inactive

SMILES: Nc1ccc(O)c([N+](=O)[O-])c1
- Potency [6]: 35.5 µM (active)
- Potency [2]: inactive
- Potency [7]: 50.1 µM (active)

SMILES: N=C(N)SCCc1ccc(CCSC(=N)N)cc1
- Potency [4]: inactive
- Potency [5]: inactive

SMILES: CN1[C@@H](CC(=O)c2ccccc2)CCC[C@H]1C[C@H](O)c1ccccc1
- Potency [5]: inactive
- Potency [2]: inactive
- outcome [8]: inactive

SMILES: O=C1CC[C@@H](C(=O)N2CSC[C@H]2C(=O)O)N1 ([pGlu]-[Thz]-OH)
- Potency [3]: inactive

SMILES: Cc1cn([C@H]2CC(N=[N+]=[N-])[C@@H](CO)O2)c(=O)[nH]c1=O (some centres not stated)
- outcome [8]: inactive

SMILES: O=C(O)CC[C@@H](C(=O)O)N1C(=O)c2ccccc2C1=O
- Potency [5]: inactive
- Potency [2]: inactive
- outcome [8]: inactive
